The source of these data is PubChem BioAssay.

For the assay, the target named is Torsin-1A (Homo sapiens) (UniProt O14656). Briefly: torsin A mutant lysate binding on microarrays – cell lysate, small-molecule microarray, COS7 lysate, 635/667 nm fluorescence, primary screen (AID 1150).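 Further: score pools 667 nm emission and signal to noise measuring lysate protein binding.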 The conditions noted are these: COS7 hTOR1A mutant lysate, 635 nm fluorescence, higher = more signal.
Torsin-1A (Homo sapiens), sequence (O14656 whole entry, looked up): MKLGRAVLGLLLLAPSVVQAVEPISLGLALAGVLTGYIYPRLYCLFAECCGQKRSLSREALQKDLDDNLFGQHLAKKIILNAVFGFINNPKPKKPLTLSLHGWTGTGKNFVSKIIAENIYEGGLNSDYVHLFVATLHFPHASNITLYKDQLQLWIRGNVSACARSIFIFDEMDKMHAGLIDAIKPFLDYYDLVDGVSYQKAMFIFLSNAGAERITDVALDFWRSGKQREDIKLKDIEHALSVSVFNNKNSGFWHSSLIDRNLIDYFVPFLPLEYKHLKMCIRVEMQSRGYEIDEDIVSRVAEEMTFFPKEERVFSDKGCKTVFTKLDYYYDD
In the case of `CO[C@H]1COC(=O)[C@H](CCSC)NC(=O)CC=C[C@@H](C)[C@H](OC)COC(=O)[C@@H](OCc2ccccc2)C=C[C@@H]1C`, the composite z-score turned out to be 0.732.

As to `COC(=O)[C@H](C)NC(=O)CCC1CC(OC(=O)NCCc2ccc(F)cc2)CC2(CCCC(COC(=O)NCCc3ccccc3OC)O2)O1` (stereo partly specified), the composite z-score is 0.519.

`CC(C)CN1CCc2nc(-c3ccccc3)c3c(c2C1)CO[C@@H](C)C3`: the composite z-score stood at 0.571.

Regarding `CC(C)[C@@H](OCc1ccccc1)[C@H](C)CON=C1[C@H]2CCn3c(=O)n(-c4ccccc4)c(=O)n3[C@H]2[C@H](O)[C@@H]2O[C@H]12`, the composite z-score turned out to be 0.41.

The molecule `CON=C(C)CCN1CCc2nc(-c3ccccc3)c(-c3ccccc3)cc2C1` returned a composite z-score of 0.007.

Take `COc1ccc(OC[C@H]2CN3[C@@H](CC[C@@H](C)[C@@H]3c3ccc(Br)cc3)C(=O)O2)cc1`: the composite z-score is 0.28.

Take `O=C(NN=C1C[C@@H](O)[C@@H](O)[C@@H]2[C@@H]3C(=O)N(c4ccc(F)cc4F)C(=O)[C@@H]3CC[C@H]12)OCc1ccccc1`: the composite z-score was found to be 1.13.

`COC(=O)[C@H](C)NC(=O)CCC1CC(OC(=O)NCc2cccc3ccccc23)CC2(CCCC(COC(=O)NCc3ccccc3)O2)O1` (stereo partly specified) gave a composite z-score of 0.542.

Consider `O=C1C2=CC[C@H]3C(=O)N(C4CCCCC4)C(=O)[C@H]3[C@H]2[C@H](O)[C@@H]2O[C@H]12`, for which the composite z-score is -0.53.

Consider `C#CCCCON=C1C[C@@H](O)[C@@H](O)[C@@H]2[C@@H]3C(=O)N(C[C@@H]4CCCO4)C(=O)[C@@H]3CC[C@H]12`, for which the composite z-score came to 0.406.

For `O=C1[C@H]2CCn3c(=O)n(-c4ccccc4)c(=O)n3[C@H]2[C@H](O)[C@@H]2O[C@H]12`, the composite z-score turned out to be 0.109.

Turning to `CC(=O)OC[C@H]1O[C@H](CC=NOCC[C@@H]2C=C[C@H](OC(C)=O)[C@@H](COC(C)=O)O2)C=C[C@@H]1OC(C)=O`, the composite z-score was found to be 1.05.

Regarding `CCCNC(=O)OC[C@H]1O[C@H](CCON=C[C@@H](C)[C@H](OCc2ccccc2)C(C)C)C=C[C@@H]1Oc1ccc(OC)cc1`, the composite z-score was 0.733.

Take `CC(CCC(=O)OC[C@H]1O[C@H](C#Cc2ccccc2)C=C[C@@H]1Oc1ccc(C)cc1)=NOC(C)CN1CCCCc2nc(C)c(C)cc21` (stereo partly specified): the composite z-score was -0.269.

For `CCN1C(=O)[C@H]2[C@H]3[C@H](O)[C@H](O)CC(=NNC(=O)OCc4ccccc4)[C@H]3CC[C@H]2C1=O`, the composite z-score is 0.223.

For the molecule `CO[C@@H](C(C)C)[C@@H](C)C1OC(=O)CC1O` (stereo partly specified), the composite z-score was -0.0794.

As to `CC(C)=NOC(C)CN1CCCc2nc(C)c(C)cc21` (stereo unspecified), the composite z-score was 0.386.

The molecule `CO[C@@H]1[C@H](O)CO[C@H]1C=Cc1ccccc1` yielded a composite z-score of 0.0143.

In turn, `COc1ccc(O[C@H]2C=C[C@@H](C#Cc3ccccc3)O[C@@H]2CO)cc1` had a composite z-score of -0.0971.

Regarding `CC(CCC(=O)OC[C@H]1O[C@H](C#Cc2ccccc2)C=C[C@@H]1Oc1ccc(C)cc1)=NOC[C@@H](C)[C@H](OCc1ccccc1)C(C)C`, the composite z-score is -0.28.

Molecule `CC(CCN1CCc2nc(-c3ccccc3)c(-c3ccccc3)cc2C1)=NOC(C)CN1CCCc2nc(C)c(C)cc21` (stereo unspecified) returned a composite z-score of 0.432.

For `CCOC(=O)[C@H](CC(C)C)NC(=O)CCC1CC(OC(=O)NCc2ccc3c(c2)OCO3)CC2(CCCC(COC(=O)NCCc3ccc(Cl)cc3)O2)O1` (stereo partly specified), the composite z-score was 0.361.

Molecule `CC(=O)OC[C@H]1O[C@@H](ON=C(C)CCC(=O)OC[C@H]2O[C@H](C#Cc3ccccc3)C=C[C@@H]2Oc2ccc(C)cc2)[C@H](OC(C)=O)[C@@H](OC(C)=O)[C@@H]1OC(C)=O` had a composite z-score of 0.461.

Turning to `CC(C)CON=C1C[C@@H](O)[C@@H](O)[C@@H]2[C@@H]3C(=O)N(c4ccc(F)cc4F)C(=O)[C@@H]3CC[C@@H]12`, the composite z-score is 0.218.

Turning to `CCOC(=O)CCN1C(=O)[C@H]2[C@H]3[C@H](O)[C@H](O)CC(=NO[C@@H]4O[C@H](CO)[C@@H](O)[C@H](O)[C@H]4O)[C@H]3CC[C@H]2C1=O`, the composite z-score turned out to be 0.307.

`CCOC(=O)[C@H](Cc1ccccc1)NC(=O)CCC1CC(OC(=O)NCc2cccc3ccccc23)CC2(CCCC(COC(=O)NCCc3ccc(Cl)cc3)O2)O1` (stereo partly specified) had a composite z-score of 0.244.

Take `CCN1C(=O)[C@H]2[C@H]3[C@H](O)[C@H](O)CC(=NOC[C@@H](O)COCc4ccco4)[C@H]3CC[C@H]2C1=O`: the composite z-score is 2.87.

For `C#CCCCON=C1C[C@@H](O)[C@@H](O)[C@@H]2[C@@H]3C(=O)N(C4CCCCC4)C(=O)[C@@H]3CC[C@@H]12`, the composite z-score was -0.336.

In turn, `COC(=O)[C@H](CCSC)NC(=O)CC=C[C@@H](C)CO` returned a composite z-score of 3.16.

`CCc1cc2c(nc1CC)CCN(CCC(C)=NO[C@@H]1O[C@H](COC(C)=O)[C@@H](OC(C)=O)[C@H](OC(C)=O)[C@H]1OC(C)=O)C2` registered a composite z-score of 0.495.

With `CO[C@H]1COC(=O)[C@H](C)COC(=O)[C@H](C)NC(=O)CC=C[C@H]1C`, the composite z-score stood at 1.18.

Consider `COC(=O)[C@H](C)NC(=O)CCC1CC(OC(=O)NCc2ccc3c(c2)OCO3)CC2(CCCC(COC(=O)NCCCN3CCCC3=O)O2)O1` (stereo partly specified), for which the composite z-score amounted to 0.323.

`COc1ccc(COC(=O)NN=C2C[C@@H](O)[C@@H](O)[C@@H]3[C@@H]4C(=O)N(C[C@@H]5CCCO5)C(=O)[C@@H]4CC[C@@H]23)cc1` had a composite z-score of 1.

`COc1ccc(COC(=O)NN=C2C[C@@H](O)[C@@H](O)[C@@H]3[C@@H]4C(=O)N(C(C)(C)C)C(=O)[C@@H]4CC[C@@H]23)cc1`: the composite z-score was found to be 1.47.

Take `CCOC(=O)[C@H](CC(C)C)NC(=O)CCC1CC(OC(=O)NCc2ccc3c(c2)OCO3)CC2(CCCC(COC(=O)NCc3ccccc3)O2)O1` (stereo partly specified): the composite z-score stood at 0.245.

In turn, `CC(C)[C@H](NC(=O)OC(C)(C)C)[C@@H](O)CC(=O)C(C)(C)C` came in with a composite z-score of 0.0647.
